Results taken from PubChem BioAssay (NCATS).
Results filed as inconclusive are left out. Unmarked numbers belong to inactive results. Calls of active or inactive are those of the source. Calls follow the shape of the dose curve; as a rule, active = well fitted inhibition curve with a large enough effect; inconclusive = small, poorly fitted or top-dose-only effect; inactive = flat fitted curve, though single readings scatter.

Experiments:
Assay in all cases: Cytotoxic Profiling of Annotated Libraries Using Quantitative High-Throughput Screening (AID 1296008); also: nearly all actives have a fitted effect of over 60% in size
Conditions in all cases: Five cell lines viability, CellTiter-Glo ATP luminescence, 48-72 h; max response: hits give low values
CRL-7250 = normal cell line; tested on: CRL-7250
Outline: (§1)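 Compounds were pin-transferred onto cells and incubated 48 or 72 hr at 37 degree Celsius, 95% humidity. CellTiter-Glo was added, plates sat 10 min at room temperature, then ATP-coupled luminescence was imaged as the viability read-out.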

HEK293 = tested on: HEK293
Outline: as §1

HaCat = tested on: HaCat
Outline: as §1

KB-3-1 = tested on: KB-3-1
Outline: as §1

NIH3T3 = tested on: NIH3T3
Outline: as §1
% is scaled to controls: 0 for no effect and ±100 for the full control effect; potency is read from the fitted curve at half-maximal effect.

CCOc1ncc(S(=O)(=O)N2CCN(CC)CC2)cc1-c1nc2c(CC)n(CCOC)nc2c(=O)[nH]1
outcome (CRL-7250): inactive
max response (HEK293): -6.31%
max response (HaCat): 2.49%
outcome (KB-3-1): inactive
outcome (NIH3T3): inactive

C=CCC1=C[C@]2(OC)[C@H](C)[C@@H](c3ccc(OC)c(OC)c3)O[C@]2(OC)CC1=O
max response (CRL-7250): 4.13%
max response (HEK293): -10.4%
max response (HaCat): -0.368%
outcome (KB-3-1): inactive
outcome (NIH3T3): inactive

C=C1C2CCC3CC2(CC(O)C2(O)C1CC(OC1OC(CO)C(O)C(O)C1O)C2(C)C)CC3(C)O (stereo not given)
max response (CRL-7250): -0.056%
max response (HEK293): 4.37%
max response (HaCat): -5.66%
max response (KB-3-1): -0.357%
outcome (NIH3T3): inactive

O=C(/C=C/c1ccc(O)c(O)c1)O[C@@H]1[C@@H](O)[C@H](OC2CCCCC2O)O[C@H](CO)[C@H]1O (stereo not given in full)
max response (CRL-7250): 4.08%
max response (HEK293): 1.79%
max response (HaCat): 2.85%
max response (KB-3-1): 9.07%
outcome (NIH3T3): inactive

CC1(C)CC[C@]2(C(=O)O[C@@H]3O[C@H](CO)[C@@H](O)[C@H](O)[C@H]3O)CC[C@]3(C)C(=CCC4[C@@]5(C)C[C@@H](O)[C@H](O)[C@@](C)(CO)C5[C@H](O)C[C@]43C)C2[C@@H]1O (stereo not given in full)
outcome (CRL-7250): inactive
max response (HEK293): -12.5%
max response (HaCat): 1.4%
outcome (KB-3-1): inactive
outcome (NIH3T3): inactive

CC1=CC23[C@H](C=C(C(=O)O)[C@@H]2COC(=O)[C@]3(O)CO)[C@@H]1C (stereo not given in full)
max response (CRL-7250): -1.44%
max response (HEK293): 2.57%
max response (HaCat): -3.69%
max response (KB-3-1): 5.88%
outcome (NIH3T3): inactive

CC1=C2C(=O)C=C(CO[C@@H]3O[C@H](CO)[C@@H](O)[C@H](O)[C@H]3O)[C@@H]2[C@H]2OC(=O)[C@H](C)[C@@H]2CC1
max response (CRL-7250): -4.79%
max response (HEK293): 3.74%
max response (HaCat): 4.93%
max response (KB-3-1): 0.664%
outcome (NIH3T3): inactive

Cc1ncc(Cl)cc1NCc1ccc(C(=O)NC(CC2CCCC2)C(=O)NC2CC2)s1 (stereo not given)
outcome (CRL-7250): inactive
max response (HEK293): -15.8%
max response (HaCat): -11.9%
max response (KB-3-1): -1.73%
outcome (NIH3T3): inactive

CCOC(=O)C(CCc1ccccc1)NC1CCCN2CCCC(C(=O)O)N2C1=O (stereo not given)
max response (CRL-7250): 2.69%
outcome (HEK293): inactive
max response (HaCat): 1.44%
max response (KB-3-1): 2.78%
max response (NIH3T3): 0.311%

COC(=O)C1=CO[C@@H](O[C@@H]2O[C@H](CO)[C@@H](O)[C@H](O)[C@H]2O)[C@@H]2[C@@H](C)[C@@H](OC(=O)/C=C/c3ccccc3)[C@@H](O)[C@H]12
max response (CRL-7250): -5.94%
max response (HEK293): -9.01%
max response (HaCat): -9.9%
outcome (KB-3-1): inactive
outcome (NIH3T3): inactive

CCCNCCOc1ccc(NC(=O)c2c[nH]c3c2C(=O)CCC3)cc1F
max response (CRL-7250): -8.08%
max response (HEK293): -31.5%
max response (HaCat): -4.5%
max response (KB-3-1): 6.85%
outcome (NIH3T3): inactive

COc1c(-c2ccc(O)cc2)cc(OC)c2c1oc1cc(O)c(OC3OC(CO)C(O)C3O)cc12 (stereo not given)
max response (CRL-7250): -0.713%
max response (HEK293): -3.64%
max response (HaCat): -7.87%
outcome (KB-3-1): inactive
outcome (NIH3T3): inactive

O=C(O[C@@H]1O[C@H](CO)[C@@H](O)[C@H](O)[C@H]1O)c1ccccc1
outcome (CRL-7250): inactive
outcome (HEK293): inactive
max response (HaCat): 4.66%
outcome (KB-3-1): inactive
max response (NIH3T3): 4.36%

C[C@@H]1C(=O)O[C@H]2[C@H]1CC[C@@]1(C)C(=O)C=C[C@@](C)(O)[C@H]21
max response (CRL-7250): -5.99%
outcome (HEK293): inactive
max response (HaCat): -2.04%
max response (KB-3-1): 1.69%
max response (NIH3T3): 4.77%

Cc1cn2cc(CC(=O)N3CCC4(CC3)CN(Cc3ccc(-n5nccn5)cc3Cl)C4)nc2s1
max response (CRL-7250): 2.68%
Potency (HEK293): 16.4 µM (active)
max response (HaCat): 2.32%
max response (KB-3-1): 0.0455%
outcome (NIH3T3): inactive

C/C=C(/C)C(=O)OC1C(OC(C)=O)C23C(O)OC4(CCC5C6(C)CCC(OC7OC(C(=O)O)C(O)C(OC8OC(CO)C(O)C(O)C8OC8OC(C)C(O)C(O)C8OC8OCC(O)C(O)C8O)C7OC7OC(CO)C(O)C(O)C7O)C(C)(C)C6CCC5(C)C4(C)CC2OC(C)=O)C3CC1(C)C (stereo not given)
max response (CRL-7250): 1.39%
outcome (HEK293): inactive
max response (HaCat): 1.22%
max response (KB-3-1): 4.58%
max response (NIH3T3): -12.1%

CC1(CO)CCCC2(C)C3COC(=O)C3=CC(O)C12 (stereo not given)
max response (CRL-7250): 1.03%
max response (HEK293): -8.01%
max response (HaCat): -5.37%
outcome (KB-3-1): inactive
outcome (NIH3T3): inactive

COc1cccc(CNc2ccc(S(=O)(=O)Nc3nc4ccccc4s3)cc2)c1O
max response (CRL-7250): 0.252%
outcome (HEK293): inactive
max response (HaCat): -8.64%
max response (KB-3-1): 7.86%
max response (NIH3T3): -2.92%

C=C1CCC2C(C)(C)CC(O)CC2(C)C1CCC(C)CCOC(=O)CCC(=O)O (stereo not given)
max response (CRL-7250): -28.7%
max response (HEK293): -12.9%
max response (HaCat): -1.5%
max response (KB-3-1): -6.16%
outcome (NIH3T3): inactive

CC1(C)CC[C@]2(C(=O)O[C@@H]3O[C@H](CO[C@@H]4O[C@H](CO)[C@@H](O)[C@H](O)[C@H]4O)[C@@H](O)[C@H](O[C@@H]4O[C@H](CO)[C@@H](O)[C@H](O)[C@H]4O)[C@H]3O)CC[C@]3(C)C(=CCC4[C@@]5(C)CC[C@H](O[C@@H]6OC[C@@H](O)[C@H](O)[C@H]6O)[C@@](C)(C(=O)O)C5CC[C@]43C)[C@@H]2C1 (stereo not given in full)
outcome (CRL-7250): inactive
max response (HEK293): -19.5%
max response (HaCat): -27.8%
outcome (KB-3-1): inactive
outcome (NIH3T3): inactive

O=C(/C=C/c1ccc(O)cc1)OC[C@H]1O[C@H](O[C@@]2(CO)O[C@@H](CO)[C@H](O)[C@H]2O)[C@H](O)[C@@H](O)[C@@H]1O
outcome (CRL-7250): inactive
outcome (HEK293): inactive
max response (HaCat): 1.8%
outcome (KB-3-1): inactive
max response (NIH3T3): -0.438%

COC(=O)[C@H](Cc1ccc([N+](=O)[O-])cc1)NC(=O)c1cccc2ccccc12
max response (CRL-7250): -4.16%
outcome (HEK293): inactive
max response (HaCat): -4.67%
outcome (KB-3-1): inactive
max response (NIH3T3): -1.76%
